Tests used:
Test in all cases: HT-SELEX; 20 mM HEPES pH 7, 140 mM KCl, 5 mM NaCl, 1 mM K2HPO4, 2 mM MgSO4, 100 uM EGTA, ZnSO4, 0.1% Tween20; room temperature, 1 h; high values mean tight binding
Conditions in all cases: protein: ivt; tags: eGFP (N-terminal); dsDNA, one strand shown
[1] = molecular target: ZNF721 full-length (Homo sapiens, UniProt Q8TF20-2 1-923)
In short: (§1)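 Bead-immobilised tagged transcription factor (full-length or DNA-binding-domain fragment), made in HEK293 lysate or cell-free extract, was incubated with a randomized 40-base DNA library. Binding was for 1 h at room temperature in HEPES/KCl low-stringency buffer with Tween20. After washing and heat elution, bound DNA was PCR-amplified over successive cycles and Illumina-sequenced (~3 million 60 bp reads per sample). Binding signal is a relative k-mer count in selected reads; higher means tighter binding.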

[2] = molecular target: ZNF721 DBD2 (Homo sapiens, UniProt Q8TF20-2 395-923)
ZNF721 DBD2, sequence (Q8TF20 383-911): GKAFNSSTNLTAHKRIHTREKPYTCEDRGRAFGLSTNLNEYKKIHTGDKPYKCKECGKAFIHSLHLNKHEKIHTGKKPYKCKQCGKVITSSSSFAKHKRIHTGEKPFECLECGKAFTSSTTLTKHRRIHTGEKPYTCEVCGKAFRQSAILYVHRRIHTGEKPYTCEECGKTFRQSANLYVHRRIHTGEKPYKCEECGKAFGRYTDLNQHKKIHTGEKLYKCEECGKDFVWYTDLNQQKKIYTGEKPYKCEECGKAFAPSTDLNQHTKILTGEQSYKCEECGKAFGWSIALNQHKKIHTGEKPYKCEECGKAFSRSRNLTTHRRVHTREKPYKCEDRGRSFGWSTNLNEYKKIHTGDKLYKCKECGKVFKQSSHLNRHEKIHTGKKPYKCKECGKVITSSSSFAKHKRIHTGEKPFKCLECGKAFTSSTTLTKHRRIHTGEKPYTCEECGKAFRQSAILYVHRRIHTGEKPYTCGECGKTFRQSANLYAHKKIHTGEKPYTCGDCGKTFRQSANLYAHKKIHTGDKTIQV
In short: as §1

[3] = molecular target: ZNF721 DBD1 (Homo sapiens, UniProt Q8TF20-2 29-461)
ZNF721 DBD1, sequence (Q8TF20 17-449): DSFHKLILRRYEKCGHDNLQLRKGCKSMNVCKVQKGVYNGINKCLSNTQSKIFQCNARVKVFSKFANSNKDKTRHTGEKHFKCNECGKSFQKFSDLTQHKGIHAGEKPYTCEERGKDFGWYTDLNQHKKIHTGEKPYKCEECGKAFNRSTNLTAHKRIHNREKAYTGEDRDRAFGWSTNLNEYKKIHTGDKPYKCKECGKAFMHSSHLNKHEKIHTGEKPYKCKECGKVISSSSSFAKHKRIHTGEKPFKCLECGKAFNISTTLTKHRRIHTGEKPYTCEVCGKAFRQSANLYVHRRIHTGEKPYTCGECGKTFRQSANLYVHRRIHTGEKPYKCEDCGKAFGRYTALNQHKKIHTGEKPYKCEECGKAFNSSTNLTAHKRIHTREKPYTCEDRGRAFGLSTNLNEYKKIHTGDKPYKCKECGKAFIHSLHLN
In short: as §1

ZNF721 full-length, sequence (Q8TF20 other isoform, or with tags, fused parts or gaps): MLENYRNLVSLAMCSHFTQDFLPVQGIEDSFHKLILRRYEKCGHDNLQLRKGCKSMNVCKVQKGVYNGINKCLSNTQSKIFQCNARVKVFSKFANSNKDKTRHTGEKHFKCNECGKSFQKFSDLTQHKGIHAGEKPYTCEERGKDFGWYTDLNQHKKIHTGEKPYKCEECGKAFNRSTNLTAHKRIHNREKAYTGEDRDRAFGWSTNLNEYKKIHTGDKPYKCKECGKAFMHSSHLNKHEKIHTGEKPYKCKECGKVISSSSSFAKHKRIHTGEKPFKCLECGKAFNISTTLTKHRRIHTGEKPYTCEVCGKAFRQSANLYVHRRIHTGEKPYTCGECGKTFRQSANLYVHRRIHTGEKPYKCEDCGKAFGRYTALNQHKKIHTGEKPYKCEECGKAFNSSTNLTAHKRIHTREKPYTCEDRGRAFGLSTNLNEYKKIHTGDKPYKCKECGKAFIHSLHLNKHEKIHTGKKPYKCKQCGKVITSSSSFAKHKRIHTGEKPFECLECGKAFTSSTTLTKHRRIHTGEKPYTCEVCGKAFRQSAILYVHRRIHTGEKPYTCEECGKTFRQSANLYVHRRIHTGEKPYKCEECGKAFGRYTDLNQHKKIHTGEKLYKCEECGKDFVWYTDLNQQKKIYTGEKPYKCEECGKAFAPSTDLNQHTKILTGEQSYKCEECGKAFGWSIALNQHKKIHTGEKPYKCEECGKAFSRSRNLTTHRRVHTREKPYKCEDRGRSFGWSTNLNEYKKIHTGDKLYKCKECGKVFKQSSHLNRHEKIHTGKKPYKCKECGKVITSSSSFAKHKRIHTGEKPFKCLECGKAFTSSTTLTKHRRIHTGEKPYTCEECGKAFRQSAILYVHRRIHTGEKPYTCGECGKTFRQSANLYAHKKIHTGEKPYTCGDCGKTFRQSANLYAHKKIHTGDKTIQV

Sequence	binding signal [1]	binding signal [2]	binding signal [3]
AAAACAGCGG	0.134 relative 10-mer count	0.189 relative 10-mer count	
AAACAGCACA	0.11 relative 10-mer count	0.109 relative 10-mer count	
AACAGCATAT	0.118 relative 10-mer count	0.181 relative 10-mer count	
AACGCTGCTT	0.207 relative 10-mer count	0.327 relative 10-mer count	
CAAAAAACAG	0.386 relative 10-mer count	0.495 relative 10-mer count	
ATGCTGTTTC	0.143 relative 10-mer count	0.178 relative 10-mer count	
AAGCAGTGTA	0.142 relative 10-mer count	0.18 relative 10-mer count	
CCGACCCACC	0.115 relative 10-mer count	0.00467 relative 10-mer count	0.00367 relative 10-mer count
CAGTGTTTCC	0.252 relative 10-mer count	0.641 relative 10-mer count	
AAAGCAGCAC	0.125 relative 10-mer count	0.126 relative 10-mer count	0.00583 relative 10-mer count
CCCCCGACCC	0.181 relative 10-mer count	0.0018 relative 10-mer count	0.00587 relative 10-mer count
AAAAGAACAG	0.113 relative 10-mer count	0.0777 relative 10-mer count	
ACAAAACAGC	0.249 relative 10-mer count	0.272 relative 10-mer count	
CAAAGCAGCG	0.114 relative 10-mer count	0.158 relative 10-mer count	
AAACAGGGGT	0.106 relative 10-mer count	0.153 relative 10-mer count	
AAAAACAGGG	0.283 relative 10-mer count	0.337 relative 10-mer count	
GCAACACTGC	0.135 relative 10-mer count	0.238 relative 10-mer count	
GAAACGCTGC	0.102 relative 10-mer count	0.169 relative 10-mer count	
CCCACAACCC	0.106 relative 10-mer count	0.00348 relative 10-mer count	0.00431 relative 10-mer count
AAAACAGAGT	0.236 relative 10-mer count	0.279 relative 10-mer count	
ACAGAGTACC	0.123 relative 10-mer count	0.152 relative 10-mer count	
AGAGTACCCA	0.112 relative 10-mer count	0.123 relative 10-mer count	
AAAAACAGAA	0.108 relative 10-mer count	0.0718 relative 10-mer count	
ACAAAAAAAG	0.12 relative 10-mer count	0.0533 relative 10-mer count	0.0121 relative 10-mer count

Sequence	binding signal [1]	binding signal [2]	binding signal [3]
AAAAGCAGCG	0.276 relative 10-mer count	0.326 relative 10-mer count	
GCTGTTTTTA	0.135 relative 10-mer count	0.204 relative 10-mer count	
AAACACTGTT	0.135 relative 10-mer count	0.266 relative 10-mer count	
AAAAAGCAGG	0.195 relative 10-mer count	0.172 relative 10-mer count	
CAGTGTATCC	0.208 relative 10-mer count	0.401 relative 10-mer count	
CAGTGTCTCC	0.213 relative 10-mer count	0.552 relative 10-mer count	
AGAAAACAGC	0.251 relative 10-mer count	0.322 relative 10-mer count	
GCCCCTCCCC	0.144 relative 10-mer count	0.00551 relative 10-mer count	0.00596 relative 10-mer count
AAACAGAGTA	0.198 relative 10-mer count	0.22 relative 10-mer count	
ACAGTGTATC	0.137 relative 10-mer count	0.202 relative 10-mer count	
AACAGCATGC	0.113 relative 10-mer count	0.163 relative 10-mer count	
CAGTGTTACC	0.128 relative 10-mer count	0.259 relative 10-mer count	
AAAACAGCAC	0.279 relative 10-mer count	0.306 relative 10-mer count	
ACACCCACCC	0.171 relative 10-mer count	0.00336 relative 10-mer count	0.0105 relative 10-mer count
CGAAAAACAG	0.174 relative 10-mer count	0.222 relative 10-mer count	
AACAGAGTAC	0.127 relative 10-mer count	0.166 relative 10-mer count	
AACAGCGTCT	0.203 relative 10-mer count	0.347 relative 10-mer count	
AGAAAAACAG	0.178 relative 10-mer count	0.208 relative 10-mer count	
AGCAGTGTTG	0.13 relative 10-mer count	0.223 relative 10-mer count	
AACAGCATCC	0.117 relative 10-mer count	0.1 relative 10-mer count	
TAAAACAGCA	0.152 relative 10-mer count	0.177 relative 10-mer count	
CAGAAAACAG	0.147 relative 10-mer count	0.264 relative 10-mer count	
AAAAACAGAG	0.212 relative 10-mer count	0.213 relative 10-mer count	
ACTGTTTTTC	0.135 relative 10-mer count	0.17 relative 10-mer count	

Sequence	binding signal [1]	binding signal [2]	binding signal [3]
GAAAAACAGC	0.265 relative 10-mer count	0.324 relative 10-mer count	
AAAGGAACAG	0.113 relative 10-mer count	0.0545 relative 10-mer count	
CCAAAAACAG	0.108 relative 10-mer count	0.144 relative 10-mer count	
AGACACTGCT	0.109 relative 10-mer count	0.127 relative 10-mer count	
AAACAGCGTC	0.206 relative 10-mer count	0.277 relative 10-mer count	
AACCCTGCTT	0.197 relative 10-mer count	0.258 relative 10-mer count	
CTGTTTTTTA	0.204 relative 10-mer count	0.282 relative 10-mer count	
CAGAGTACCC	0.125 relative 10-mer count	0.18 relative 10-mer count	
AAACAGCATC	0.208 relative 10-mer count	0.21 relative 10-mer count	
CAGGGTATCC	0.221 relative 10-mer count	0.431 relative 10-mer count	
AAAAACTAGC	0.103 relative 10-mer count	0.135 relative 10-mer count	
AAAACAGCGT	0.759 relative 10-mer count	0.975 relative 10-mer count	
CAGCATGCCC	0.121 relative 10-mer count	0.244 relative 10-mer count	
GAGACACTGC	0.113 relative 10-mer count	0.128 relative 10-mer count	
AAACAGCAGT	0.106 relative 10-mer count	0.159 relative 10-mer count	
ATAAAAACAG	0.11 relative 10-mer count	0.148 relative 10-mer count	
CCGAAAACAG	0.111 relative 10-mer count	0.217 relative 10-mer count	
AAAAAACAGA	0.261 relative 10-mer count	0.219 relative 10-mer count	
ACGCTGTTTC	0.13 relative 10-mer count	0.199 relative 10-mer count	
CAGCGTTTCC	0.342 relative 10-mer count	0.861 relative 10-mer count	
CGCTGTTTTC	0.221 relative 10-mer count	0.356 relative 10-mer count	
AACAGTGTTG	0.127 relative 10-mer count	0.327 relative 10-mer count	
CAAAACAGCG	0.142 relative 10-mer count	0.176 relative 10-mer count	
ACAGCATGAC	0.209 relative 10-mer count	0.295 relative 10-mer count	

Sequence	binding signal [1]	binding signal [2]	binding signal [3]
AAACAGTGTA	0.179 relative 10-mer count	0.225 relative 10-mer count	
AAACTAGCAT	0.118 relative 10-mer count	0.175 relative 10-mer count	
AAAACAGCGC	0.17 relative 10-mer count	0.225 relative 10-mer count	
CAAAGCAGCA	0.112 relative 10-mer count	0.132 relative 10-mer count	
GAAACACTGC	0.118 relative 10-mer count	0.188 relative 10-mer count	
AAAACAGCAT	0.921 relative 10-mer count	1 relative 10-mer count	
AAACAAACAG	0.143 relative 10-mer count	0.0858 relative 10-mer count	
ACAGCATATC	0.126 relative 10-mer count	0.174 relative 10-mer count	
CAGCATGACC	0.229 relative 10-mer count	0.437 relative 10-mer count	
AACAAAACAG	0.206 relative 10-mer count	0.223 relative 10-mer count	
AACAGCGTAT	0.225 relative 10-mer count	0.366 relative 10-mer count	
AAACAGCAGC	0.122 relative 10-mer count	0.135 relative 10-mer count	
AAACAGGGTT	0.271 relative 10-mer count	0.368 relative 10-mer count	
AAGCAGTGTC	0.13 relative 10-mer count	0.151 relative 10-mer count	
AATAAAACAG	0.132 relative 10-mer count	0.168 relative 10-mer count	
AAAAGCAGTG	0.383 relative 10-mer count	0.397 relative 10-mer count	
ACAGCATCCC	0.114 relative 10-mer count	0.088 relative 10-mer count	
ACAGTGTTGC	0.13 relative 10-mer count	0.341 relative 10-mer count	
AAAACAGTGC	0.121 relative 10-mer count	0.195 relative 10-mer count	
CTGTTTTTTC	0.357 relative 10-mer count	0.365 relative 10-mer count	
ACAGTGTTTC	0.14 relative 10-mer count	0.272 relative 10-mer count	
AAAACAGCAG	0.243 relative 10-mer count	0.264 relative 10-mer count	
AAACAGCATA	0.56 relative 10-mer count	0.657 relative 10-mer count	
AACACTGCTT	0.388 relative 10-mer count	0.495 relative 10-mer count	

Sequence	binding signal [1]	binding signal [2]	binding signal [3]
AAAACAGCCC	0.152 relative 10-mer count	0.156 relative 10-mer count	
AAAACTAGCA	0.127 relative 10-mer count	0.173 relative 10-mer count	
AAACAGCATT	0.17 relative 10-mer count	0.254 relative 10-mer count	
AAAGCAGTGT	0.513 relative 10-mer count	0.632 relative 10-mer count	
ACAAAACAGT	0.115 relative 10-mer count	0.123 relative 10-mer count	
AAAAACAGTG	0.406 relative 10-mer count	0.517 relative 10-mer count	
AAAAACAGCC	0.167 relative 10-mer count	0.172 relative 10-mer count	
ACAGCGTATC	0.232 relative 10-mer count	0.371 relative 10-mer count	
AAACAGGGTA	0.175 relative 10-mer count	0.22 relative 10-mer count	
ACGAAAACAG	0.106 relative 10-mer count	0.149 relative 10-mer count	
CAGGGTTTCC	0.162 relative 10-mer count	0.368 relative 10-mer count	
CAGCATATCC	0.162 relative 10-mer count	0.216 relative 10-mer count	
ACAAAGCAGC	0.189 relative 10-mer count	0.238 relative 10-mer count	
ACAAAGCAGT	0.146 relative 10-mer count	0.174 relative 10-mer count	
AAAACAGGGT	0.391 relative 10-mer count	0.506 relative 10-mer count	
AAACAGCACT	0.14 relative 10-mer count	0.201 relative 10-mer count	
ACAGGGTATC	0.137 relative 10-mer count	0.2 relative 10-mer count	
AAACACTGCT	0.109 relative 10-mer count	0.18 relative 10-mer count	
AAAAAACAGC	1 relative 10-mer count	0.902 relative 10-mer count	
AAAACAGTGT	0.495 relative 10-mer count	0.712 relative 10-mer count	
CAGCGTTGCC	0.143 relative 10-mer count	0.423 relative 10-mer count	
CAAAAACAGC	0.163 relative 10-mer count	0.251 relative 10-mer count	
AAACAGGATA	0.111 relative 10-mer count	0.121 relative 10-mer count	
AAAAAAACAG	0.967 relative 10-mer count	0.753 relative 10-mer count	
